Measurements reported in the supplement of paper PMC11001985.

compound: C#CCNC(=O)CCSSCCC(=O)NCCc1ccc(C=O)c(C=O)c1; assay: lysine labeling ratio R10:1 (500 µM / 50 µM probe), SILAC-ABPP in living cells; higher = lower intrinsic lysine reactivity toward the probe, active = 2 or less; conditions: HeLa; probe concentrations 500 vs 50 µM
Outline: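 Living SILAC light and heavy HeLa cells in PBS at room temperature were treated with an alkyne-tagged, disulfide-linked lysine probe at 50 µM or 500 µM, with forward and reverse label swaps. The mixed lysates were clicked to biotin-azide, digested with trypsin, captured on neutravidin, released with DTT, alkylated and run by LC-MS/MS on a TIMS-TOF Pro. R for each lysine is the filtered median high-probe/low-probe MS1 peptide ratio, taken again as the median over forward and reverse replicates. Any value above 20 is set to 20.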

Chain of UniProt P48643 (P48643 whole entry): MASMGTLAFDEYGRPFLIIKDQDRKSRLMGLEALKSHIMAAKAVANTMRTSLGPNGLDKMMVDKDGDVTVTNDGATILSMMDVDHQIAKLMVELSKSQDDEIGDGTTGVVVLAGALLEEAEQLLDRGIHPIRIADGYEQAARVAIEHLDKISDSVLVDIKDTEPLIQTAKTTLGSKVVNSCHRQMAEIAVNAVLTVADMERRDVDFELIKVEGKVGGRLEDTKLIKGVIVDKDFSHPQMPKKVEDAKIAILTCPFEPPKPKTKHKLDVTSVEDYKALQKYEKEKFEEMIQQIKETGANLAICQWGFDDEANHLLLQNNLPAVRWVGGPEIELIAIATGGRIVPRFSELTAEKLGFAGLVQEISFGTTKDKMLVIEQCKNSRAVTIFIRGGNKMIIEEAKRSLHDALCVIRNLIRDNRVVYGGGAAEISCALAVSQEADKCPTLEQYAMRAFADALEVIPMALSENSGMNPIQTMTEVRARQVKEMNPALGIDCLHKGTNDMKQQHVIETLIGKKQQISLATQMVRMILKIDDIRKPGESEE
Chain of UniProt O14745 (O14745 whole entry): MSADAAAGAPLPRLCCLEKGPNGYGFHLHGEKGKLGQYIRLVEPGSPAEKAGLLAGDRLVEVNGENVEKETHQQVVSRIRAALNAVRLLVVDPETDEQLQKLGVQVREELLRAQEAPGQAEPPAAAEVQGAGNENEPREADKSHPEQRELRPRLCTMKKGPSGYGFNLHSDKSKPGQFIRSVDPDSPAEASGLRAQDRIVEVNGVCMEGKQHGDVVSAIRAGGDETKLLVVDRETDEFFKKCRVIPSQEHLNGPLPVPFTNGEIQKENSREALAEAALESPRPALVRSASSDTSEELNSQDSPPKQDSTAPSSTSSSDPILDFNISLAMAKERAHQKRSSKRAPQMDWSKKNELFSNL
Chain of UniProt P11142 (P11142 whole entry, looked up): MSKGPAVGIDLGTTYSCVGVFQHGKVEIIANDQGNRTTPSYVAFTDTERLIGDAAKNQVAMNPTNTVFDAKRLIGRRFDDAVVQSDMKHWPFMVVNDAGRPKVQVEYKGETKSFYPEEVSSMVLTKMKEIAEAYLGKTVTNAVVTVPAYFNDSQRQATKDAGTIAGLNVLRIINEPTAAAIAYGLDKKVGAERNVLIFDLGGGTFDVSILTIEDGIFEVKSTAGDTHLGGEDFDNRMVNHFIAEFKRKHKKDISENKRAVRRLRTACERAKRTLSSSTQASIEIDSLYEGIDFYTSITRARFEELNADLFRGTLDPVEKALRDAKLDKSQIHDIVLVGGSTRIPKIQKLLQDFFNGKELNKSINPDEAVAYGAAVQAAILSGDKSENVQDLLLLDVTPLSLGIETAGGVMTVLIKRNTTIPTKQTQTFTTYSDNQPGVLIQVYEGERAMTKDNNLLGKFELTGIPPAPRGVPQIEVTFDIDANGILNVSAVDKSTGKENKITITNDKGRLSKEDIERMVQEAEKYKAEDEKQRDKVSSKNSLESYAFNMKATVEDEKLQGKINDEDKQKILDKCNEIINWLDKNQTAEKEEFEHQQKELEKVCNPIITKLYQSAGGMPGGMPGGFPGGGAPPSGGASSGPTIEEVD
Chain of UniProt P26447 (P26447 whole entry, looked up): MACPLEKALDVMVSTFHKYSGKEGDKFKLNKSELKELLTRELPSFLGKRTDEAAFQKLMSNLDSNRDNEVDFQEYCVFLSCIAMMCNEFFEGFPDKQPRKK
Chain of UniProt O00560 (O00560 whole entry): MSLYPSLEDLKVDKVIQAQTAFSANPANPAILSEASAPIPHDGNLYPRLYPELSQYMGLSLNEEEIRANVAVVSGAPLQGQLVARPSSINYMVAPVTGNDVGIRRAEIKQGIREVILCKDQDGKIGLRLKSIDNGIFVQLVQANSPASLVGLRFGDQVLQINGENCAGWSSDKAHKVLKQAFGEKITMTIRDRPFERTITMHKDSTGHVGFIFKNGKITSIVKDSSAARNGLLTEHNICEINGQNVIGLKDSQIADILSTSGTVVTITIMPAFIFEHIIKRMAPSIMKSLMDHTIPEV
Chain of UniProt Q9UKX5 (Q9UKX5 whole entry): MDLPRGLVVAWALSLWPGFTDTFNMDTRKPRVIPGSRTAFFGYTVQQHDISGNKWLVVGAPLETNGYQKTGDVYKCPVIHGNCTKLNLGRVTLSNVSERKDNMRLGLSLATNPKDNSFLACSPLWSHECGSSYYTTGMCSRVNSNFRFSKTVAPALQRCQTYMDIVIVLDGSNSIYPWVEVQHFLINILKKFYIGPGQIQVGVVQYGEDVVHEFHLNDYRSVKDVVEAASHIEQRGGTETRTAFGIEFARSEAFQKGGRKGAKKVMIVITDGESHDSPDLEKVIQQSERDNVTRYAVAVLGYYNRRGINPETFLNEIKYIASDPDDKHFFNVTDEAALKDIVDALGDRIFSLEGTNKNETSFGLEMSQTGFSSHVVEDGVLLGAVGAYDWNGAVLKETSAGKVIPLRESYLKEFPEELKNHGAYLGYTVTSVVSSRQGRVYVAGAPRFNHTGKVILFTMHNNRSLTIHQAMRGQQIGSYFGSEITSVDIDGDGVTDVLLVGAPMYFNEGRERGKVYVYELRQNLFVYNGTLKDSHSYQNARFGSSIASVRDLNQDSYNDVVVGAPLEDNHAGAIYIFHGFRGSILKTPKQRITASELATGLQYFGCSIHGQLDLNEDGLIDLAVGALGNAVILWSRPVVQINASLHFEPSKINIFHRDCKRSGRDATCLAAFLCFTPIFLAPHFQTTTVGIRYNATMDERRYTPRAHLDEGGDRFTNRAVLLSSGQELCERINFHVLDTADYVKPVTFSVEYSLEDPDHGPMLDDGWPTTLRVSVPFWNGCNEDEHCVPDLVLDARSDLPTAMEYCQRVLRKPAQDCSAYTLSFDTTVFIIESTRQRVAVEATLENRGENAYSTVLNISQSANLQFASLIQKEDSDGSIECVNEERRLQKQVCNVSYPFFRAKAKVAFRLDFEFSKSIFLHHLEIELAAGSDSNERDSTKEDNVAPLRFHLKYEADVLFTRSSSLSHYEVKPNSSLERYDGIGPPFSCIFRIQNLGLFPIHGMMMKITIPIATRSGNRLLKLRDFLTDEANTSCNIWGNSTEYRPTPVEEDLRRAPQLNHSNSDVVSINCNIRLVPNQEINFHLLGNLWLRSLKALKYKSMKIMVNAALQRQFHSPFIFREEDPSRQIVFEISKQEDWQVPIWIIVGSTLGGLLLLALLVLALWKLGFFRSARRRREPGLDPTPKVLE
Chain of UniProt P06213 (P06213 whole entry): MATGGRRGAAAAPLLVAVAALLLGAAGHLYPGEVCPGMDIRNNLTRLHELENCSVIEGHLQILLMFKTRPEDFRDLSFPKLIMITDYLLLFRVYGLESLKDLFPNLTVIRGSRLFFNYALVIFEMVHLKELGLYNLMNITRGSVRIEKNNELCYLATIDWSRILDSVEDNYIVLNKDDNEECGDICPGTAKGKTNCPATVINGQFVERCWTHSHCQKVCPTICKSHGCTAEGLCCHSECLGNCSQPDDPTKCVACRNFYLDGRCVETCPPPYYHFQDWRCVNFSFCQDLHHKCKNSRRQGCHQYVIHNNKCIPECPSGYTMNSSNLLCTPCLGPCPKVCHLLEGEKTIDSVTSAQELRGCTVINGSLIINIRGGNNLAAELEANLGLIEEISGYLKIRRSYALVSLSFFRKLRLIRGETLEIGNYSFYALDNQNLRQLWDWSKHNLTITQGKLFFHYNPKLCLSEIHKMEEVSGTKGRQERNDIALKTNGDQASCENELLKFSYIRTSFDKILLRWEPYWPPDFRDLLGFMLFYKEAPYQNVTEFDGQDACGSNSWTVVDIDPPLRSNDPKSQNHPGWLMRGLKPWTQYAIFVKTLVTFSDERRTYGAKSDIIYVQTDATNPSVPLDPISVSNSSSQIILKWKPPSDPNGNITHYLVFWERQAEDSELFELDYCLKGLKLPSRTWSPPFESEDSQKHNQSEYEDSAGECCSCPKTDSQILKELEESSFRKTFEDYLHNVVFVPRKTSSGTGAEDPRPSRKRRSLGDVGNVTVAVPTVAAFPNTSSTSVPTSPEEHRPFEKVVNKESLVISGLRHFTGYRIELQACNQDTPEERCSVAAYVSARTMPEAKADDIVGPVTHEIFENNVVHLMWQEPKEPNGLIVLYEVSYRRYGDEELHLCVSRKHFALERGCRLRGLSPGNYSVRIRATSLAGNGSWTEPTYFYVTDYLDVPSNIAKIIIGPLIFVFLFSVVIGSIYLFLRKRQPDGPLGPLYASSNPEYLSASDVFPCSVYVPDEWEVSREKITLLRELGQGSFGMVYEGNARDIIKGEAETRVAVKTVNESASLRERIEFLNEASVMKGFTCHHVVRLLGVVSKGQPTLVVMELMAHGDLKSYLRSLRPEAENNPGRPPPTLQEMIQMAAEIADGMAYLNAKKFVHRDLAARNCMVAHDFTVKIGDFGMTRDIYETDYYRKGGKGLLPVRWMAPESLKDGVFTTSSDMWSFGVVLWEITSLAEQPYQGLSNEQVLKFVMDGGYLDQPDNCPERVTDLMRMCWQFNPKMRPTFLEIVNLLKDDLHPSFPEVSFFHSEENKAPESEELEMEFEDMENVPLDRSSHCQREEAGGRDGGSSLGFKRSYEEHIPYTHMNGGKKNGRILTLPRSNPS
Chain of UniProt O00622 (O00622 whole entry): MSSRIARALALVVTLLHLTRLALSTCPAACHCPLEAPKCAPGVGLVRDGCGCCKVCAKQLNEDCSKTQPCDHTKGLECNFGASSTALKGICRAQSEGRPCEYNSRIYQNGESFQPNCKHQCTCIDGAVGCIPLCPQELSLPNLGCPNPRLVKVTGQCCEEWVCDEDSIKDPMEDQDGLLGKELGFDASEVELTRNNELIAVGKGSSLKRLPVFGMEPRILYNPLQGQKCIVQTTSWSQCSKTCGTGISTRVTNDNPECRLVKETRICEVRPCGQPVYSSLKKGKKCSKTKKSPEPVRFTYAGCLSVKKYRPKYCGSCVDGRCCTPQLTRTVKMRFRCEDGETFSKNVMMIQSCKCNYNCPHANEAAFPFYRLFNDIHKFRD
Chain of UniProt Q9Y5J9 (Q9Y5J9 whole entry): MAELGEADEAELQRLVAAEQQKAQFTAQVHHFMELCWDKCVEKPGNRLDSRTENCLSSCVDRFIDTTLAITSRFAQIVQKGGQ

**Q.** How did the “lysine labeling ratio R10:1” value turn out when “C3 (lysine site: K1051) (UniProt P01024)” was run?
**A.** 6.25 (inactive)

**Q.** Which “lysine labeling ratio R10:1” value does the source give for “MCAM (lysine site: K551) (UniProt P43121)” here?
**A.** 5.15 (inactive)

**Q.** For “FKBP4 (lysine site: K181) (UniProt Q02790)”, which “lysine labeling ratio R10:1” value is on record?
**A.** 1.43 (active)

**Q.** “PDCD6IP (lysine site: K486) (UniProt Q8WUM4)” was tested. Which “lysine labeling ratio R10:1” value did it give?
**A.** 0.775 (active)

**Q.** UniProt Q6NZI2 (lysine site: K276) was tested. Which “lysine labeling ratio R10:1” value did it give?
**A.** 4.1 (inactive)

**Q.** UniProt P22413 (lysine site: K465) was tested. Which “lysine labeling ratio R10:1” value did it give?
**A.** 1.52 (active)

**Q.** How did the “lysine labeling ratio R10:1” value turn out when UniProt P61981 (lysine site: K10) was run?
**A.** 4.23 (inactive)

**Q.** How did the “lysine labeling ratio R10:1” value turn out when “CCT2 (lysine site: K230) (UniProt P78371)” was run?
**A.** 3.3 (inactive)

**Q.** “RPL3 (lysine site: K356) (UniProt P39023)” was tested. Which “lysine labeling ratio R10:1” value did it give?
**A.** 2.08 (inactive)

**Q.** For UniProt Q15149 (lysine site: K1886), which “lysine labeling ratio R10:1” value is on record?
**A.** 1.49 (active)

**Q.** How did the “lysine labeling ratio R10:1” value turn out when “FSCN1 (lysine site: K43) (UniProt Q16658)” was run?
**A.** 1.7 (active)

**Q.** Which “lysine labeling ratio R10:1” value does the source give for “TMEM109 (lysine site: K215) (UniProt Q9BVC6)” here?
**A.** 3.67 (inactive)

**Q.** With “PPIA (lysine site: K155) (UniProt P62937)” as the target, how does the “lysine labeling ratio R10:1” value read?
**A.** 2.47 (inactive)

**Q.** How did the “lysine labeling ratio R10:1” value turn out when “TGFBR3 (lysine site: K685) (UniProt Q03167)” was run?
**A.** 1.81 (active)

**Q.** Which “lysine labeling ratio R10:1” value does the source give for “RUVBL2 (lysine site: K427) (UniProt Q9Y230)” here?
**A.** 2.02 (inactive)

**Q.** “CYR61 (lysine site: K208) (UniProt O00622)” was tested. Which “lysine labeling ratio R10:1” value did it give?
**A.** 2.96 (inactive)

**Q.** Which “lysine labeling ratio R10:1” value does the source give for UniProt Q5XKE5 (lysine site: K350) here?
**A.** 4.43 (inactive)

**Q.** How did the “lysine labeling ratio R10:1” value turn out when “SLC9A3R1 (lysine site: K227) (UniProt O14745)” was run?
**A.** 3.96 (inactive)

**Q.** For UniProt Q9UKX5 (lysine site: K402), which “lysine labeling ratio R10:1” value is on record?
**A.** 0.975 (active)

**Q.** How did the “lysine labeling ratio R10:1” value turn out when “DDX5 (lysine site: K56) (UniProt P17844)” was run?
**A.** 2.69 (inactive)

**Q.** How did the “lysine labeling ratio R10:1” value turn out when “SLC25A4 (lysine site: K245) (UniProt P12235)” was run?
**A.** 1.72 (active)

**Q.** How did the “lysine labeling ratio R10:1” value turn out when UniProt P50281 (lysine site: K337) was run?
**A.** 1.7 (active)

**Q.** How did the “lysine labeling ratio R10:1” value turn out when “VASN (lysine site: K506) (UniProt Q6EMK4)” was run?
**A.** 5.1 (inactive)

**Q.** Which “lysine labeling ratio R10:1” value does the source give for “PPT1 (lysine site: K191) (UniProt P50897)” here?
**A.** 1.31 (active)

**Q.** Which “lysine labeling ratio R10:1” value does the source give for “LAMA5 (lysine site: K1227) (UniProt O15230)” here?
**A.** 2.71 (inactive)

**Q.** For UniProt P62805 (lysine site: K13), which “lysine labeling ratio R10:1” value is on record?
**A.** 2.71 (inactive)

**Q.** Which “lysine labeling ratio R10:1” value does the source give for “TIMM8B (lysine site: K80) (UniProt Q9Y5J9)” here?
**A.** 1.18 (active)

**Q.** For “TM9SF2 (lysine site: K495) (UniProt Q99805)”, which “lysine labeling ratio R10:1” value is on record?
**A.** 4.38 (inactive)

**Q.** “SDCBP (lysine site: K223) (UniProt O00560)” was tested. Which “lysine labeling ratio R10:1” value did it give?
**A.** 2.46 (inactive)

**Q.** Which “lysine labeling ratio R10:1” value does the source give for “PLXNA2 (lysine site: K820) (UniProt O75051)” here?
**A.** 5.38 (inactive)

**Q.** With “INSR (lysine site: K903) (UniProt P06213)” as the target, how does the “lysine labeling ratio R10:1” value read?
**A.** 2.04 (inactive)

**Q.** Which “lysine labeling ratio R10:1” value does the source give for UniProt P62269 (lysine site: K137) here?
**A.** 3.21 (inactive)

**Q.** Which “lysine labeling ratio R10:1” value does the source give for “FRAS1 (lysine site: K263) (UniProt Q86XX4)” here?
**A.** 1.46 (active)

**Q.** For “S100A4 (lysine site: K35) (UniProt P26447)”, which “lysine labeling ratio R10:1” value is on record?
**A.** 6.43 (inactive)

**Q.** UniProt P62244 (lysine site: K71) was tested. Which “lysine labeling ratio R10:1” value did it give?
**A.** 3.24 (inactive)

**Q.** “SYNE2 (lysine site: K1618) (UniProt Q8WXH0)” was tested. Which “lysine labeling ratio R10:1” value did it give?
**A.** 1.41 (active)

**Q.** For “HSPA8 (lysine site: K71) (UniProt P11142)”, which “lysine labeling ratio R10:1” value is on record?
**A.** 2.62 (inactive)

**Q.** Which “lysine labeling ratio R10:1” value does the source give for “RPS3 (lysine site: K108) (UniProt P23396)” here?
**A.** 4.95 (inactive)

**Q.** How did the “lysine labeling ratio R10:1” value turn out when “CCT5 (lysine site: K214) (UniProt P48643)” was run?
**A.** 1.21 (active)

**Q.** “MSLN (lysine site: K306) (UniProt Q13421)” was tested. Which “lysine labeling ratio R10:1” value did it give?
**A.** 1.74 (active)
